{"source": "PubChem BioAssay AID1233", "about": "(SRMLSC, 2008)", "target": "HMG-CoA reductase [Enterococcus faecalis] (UniProt Q9FD70)", "test": "class II HMG-CoA reductase inhibition potency – biochemical, Enterococcus faecalis, confirmation (AID 1233)", "note": "Results with a measured potency or affinity are listed apart. Calls of active or inactive are those of the source.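 Rule for the calls: active = a dose-response curve fit returns a half-maximal inhibitory concentration, extrapolated values included; inactive = the fit returns no such concentration.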", "data": [{"smiles": "CCN1C(=O)/C(=C/c2cn(C)nc2C)SC1=S", "values": [{"measurement": "outcome", "value": "inactive"}]}, {"smiles": "Cc1ccc(C(=O)CC2(O)C(=O)N(C)c3ccccc32)s1", "note": "(stereo not drawn)", "values": [{"measurement": "outcome", "value": "inactive"}]}, {"smiles": "O=C(COc1ccc2ccc(=O)oc2c1)N1CCN(c2ccccc2)CC1", "values": [{"measurement": "outcome", "value": "inactive"}]}, {"smiles": "CCOc1ccc(CN2CCN(Cc3cc4ccccc4[nH]3)CC2CCO)cc1", "note": "(stereo not drawn)", "values": [{"measurement": "outcome", "value": "inactive"}]}, {"smiles": "COc1ccc(Nc2ccc(S(=O)(=O)N3CCCCC3)cc2[N+](=O)[O-])cc1", "values": [{"measurement": "outcome", "value": "inactive"}]}, {"smiles": "O=C(NC(=S)N(CC1CCC1)CC1CCCO1)c1cccc([N+](=O)[O-])c1", "note": "(stereo not drawn)", "values": [{"measurement": "outcome", "value": "inactive"}]}, {"smiles": "CC(=O)N(C)c1nc(N)n(-c2ccccc2)n1", "values": [{"measurement": "outcome", "value": "inactive"}]}, {"smiles": "COc1ccc(N(C(C)C(=O)N/N=C/c2ccc(OC(C)C)cc2)S(C)(=O)=O)cc1", "note": "(stereo not drawn)", "values": [{"measurement": "outcome", "value": "inactive"}]}, {"smiles": "Cc1ccc(NC(=O)c2cc(S(=O)(=O)NCCC3=CCCCC3)ccc2F)cc1", "values": [{"measurement": "outcome", "value": "inactive"}]}, {"smiles": "CCOC(=O)c1sc(NC(=O)CSc2n[nH]c(CC)n2)nc1C", "values": [{"measurement": "outcome", "value": "inactive"}]}, {"smiles": "O=C(O)c1cc(N/N=C/C(Cl)=C/c2ccccc2)ccc1Cl", "values": [{"measurement": "outcome", "value": "inactive"}]}, {"smiles": "COc1ccc(C/C(C)=N/NS(=O)(=O)c2ccc(Br)cc2)cc1", "values": [{"measurement": "outcome", "value": "inactive"}]}, {"smiles": "CCCNCc1cc(OC)c(OCc2ccccc2)cc1Br", "values": [{"measurement": "outcome", "value": "inactive"}]}, {"smiles": "O=C(Nc1ccc(Cl)cc1)Nc1nnc(-c2ccncc2)s1", "values": [{"measurement": "outcome", "value": "inactive"}]}, {"smiles": "Clc1ccc2c(c1)C(c1cccs1)=NNC(c1cccnc1)=N2", "values": [{"measurement": "outcome", "value": "inactive"}]}, {"smiles": "CC(=O)Nc1ccc(S(=O)(=O)N2CCCC2C(=O)O)cc1", "note": "(stereo not drawn)", "values": [{"measurement": "outcome", "value": "inactive"}]}, {"smiles": "Cc1ccc(-c2noc(CSc3nnc(Cc4ccccc4)n3-c3ccc(Cl)cc3)n2)cc1", "values": [{"measurement": "outcome", "value": "inactive"}]}, {"smiles": "Cc1nn2c(C(F)(F)F)cc(-c3ccc(Cl)cc3)nc2c1C(=O)N1CCOCC1", "values": [{"measurement": "outcome", "value": "inactive"}]}, {"smiles": "Nc1ccc(C(=O)Nc2ccc(OC(F)(F)C(F)F)c(NC(=O)c3ccc(N)cc3)c2)cc1", "values": [{"measurement": "outcome", "value": "inactive"}]}, {"smiles": "COc1cc(OC)c(OC)cc1/C=N/NC(=S)NCCN1CCOCC1", "values": [{"measurement": "outcome", "value": "inactive"}]}, {"smiles": "CCCCN(C(=S)Nc1cccc(C)c1C)c1c(N)n(CCC)c(=O)[nH]c1=O", "values": [{"measurement": "outcome", "value": "inactive"}]}, {"smiles": "Cc1ccc(Cc2cncc(O)c2)cc1S(=O)(=O)O", "values": [{"measurement": "outcome", "value": "inactive"}]}, {"smiles": "COc1ccc(N2CCN(C(=O)C3CCC(Cn4c(=S)[nH]c5ccccc5c4=O)CC3)CC2)cc1", "note": "(stereo not drawn)", "values": [{"measurement": "outcome", "value": "inactive"}]}, {"smiles": "COc1ccc(CN2CCNC(=O)C2CC(=O)NCCc2c[nH]c3ccccc23)c(OC)c1", "note": "(stereo not drawn)", "values": [{"measurement": "outcome", "value": "inactive"}]}, {"smiles": "CCOC(=O)c1ccc(Nc2nc(C(=O)OCC)nc3ccccc23)cc1", "values": [{"measurement": "outcome", "value": "inactive"}]}, {"smiles": "COc1ccc2c(c1)c(=O)c(C(=O)c1ccccc1)cn2Cc1ccc(C)cc1", "values": [{"measurement": "outcome", "value": "inactive"}]}, {"smiles": "COc1cc(OC)cc(C(=O)NC(C(=O)O)C23CC4CC(CC(C4)C2)C3)c1", "note": "(stereo not drawn)", "values": [{"measurement": "outcome", "value": "inactive"}]}, {"smiles": "COc1cc(C2NC(=O)NC(c3ccccc3)=C2C(C)=O)cc(Cl)c1OCC(=O)O", "note": "(stereo not drawn)", "values": [{"measurement": "outcome", "value": "inactive"}]}, {"smiles": "CN(CC(=O)NCCc1ccccc1)S(=O)(=O)c1ccccc1", "values": [{"measurement": "outcome", "value": "inactive"}]}, {"smiles": "COc1cc(/C=C2/C(=O)ON=C2C)ccc1OCc1cccc(F)c1", "values": [{"measurement": "outcome", "value": "inactive"}]}, {"smiles": "O=C1CC(=O)N(Cc2ccco2)C(=S)N1", "values": [{"measurement": "outcome", "value": "inactive"}]}, {"smiles": "COc1ccccc1NC(=S)N1CCCc2ccccc21", "values": [{"measurement": "outcome", "value": "inactive"}]}, {"smiles": "CCNC(=O)CSc1nc2cc([N+](=O)[O-])ccc2n1-c1cccc(C(F)(F)F)c1", "values": [{"measurement": "outcome", "value": "inactive"}]}, {"smiles": "Cc1cc(N2C(=O)C(O)=C(C(=O)c3ccco3)C2c2cccnc2)no1", "note": "(stereo not drawn)", "values": [{"measurement": "outcome", "value": "inactive"}]}, {"smiles": "COC(=O)c1sccc1-c1ccc(C(=O)Nc2cccnc2)o1", "values": [{"measurement": "outcome", "value": "inactive"}]}, {"smiles": "Cc1nc(Nc2nc3ccccc3o2)nc2c1CCC2", "values": [{"measurement": "outcome", "value": "inactive"}]}, {"smiles": "Cc1nn(-c2cc(N3CCCCCC3)ccc2[N+](=O)[O-])c(=O)c2ccccc12", "values": [{"measurement": "outcome", "value": "inactive"}]}, {"smiles": "COc1ccc(-c2nnc(SC(C)C(=O)Nc3ccc4c(c3)OCCO4)o2)cc1", "note": "(stereo not drawn)", "values": [{"measurement": "outcome", "value": "inactive"}]}]}
